High-throughput results: PubChem, several laboratories
GIRK2 activator: Activates human GIRK2-containing potassium channels; P48051; HEK293 GIRK2/NPY4 cells, thallium flux fluorescence; activation (% efficacy), % for hits at 75 µM; 34,000 tested, under 10 active; AID 1259324;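 active = primary screen hit, no activity in plain HEK293 cells, and in GIRK2-only cells above 5% efficacy rising with concentration; inactive = the rest, including fluorescent compounds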;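 note: efficacy is normalized control-subtracted fluorescence 15 s after thallium addition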
AMPAR-TARP mod: modulators of AMPA receptor GluA2-stargazin complexes; 3.5% of 40,000 active; HEK293 GluA2+stargazin, membrane potential dye (FDSS), glutamate EC50; hits were called plate by plate, in both directions; calls only at 30 µM;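 active = any of four per-well response measures lying three or more SD from its plate-wide compound average, in either direction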
Of the large screens only hits and unclear results are named; the others gave an inactive call. The entries come from a sample that favours hits as a whole.

Cn1c(-c2cccs2)nn(CCNC(=O)c2ccccc2SC(F)F)c1=O	none
COc1cccc2sc(NC(=O)c3cc(C)nn3C)nc12	AMPAR-TARP mod active
Cc1cc(C)n(-c2nc3c(c(=O)n2CC(=O)N(C)c2ccccc2)CCC3)n1	none
CC1CN(C(=O)CSc2ccnc3c2c(=O)n(C)c(=O)n3C)CC(C)O1 (stereo not drawn)	AMPAR-TARP mod active
COc1cccc2sc(NC(=O)c3cc(C)n(C)n3)nc12	AMPAR-TARP mod active
CCOc1cn(-c2ccc(F)cc2)nc1C(=O)Nc1ccccc1Cl	none
CS(=O)(=O)c1cccc(S(=O)(=O)Nc2ccc([N+](=O)[O-])cc2)c1	none (no result: AMPAR-TARP mod)
CCOc1ccccc1C(=O)NCC(O)(c1ccccc1)C1CC1 (stereo not drawn)	AMPAR-TARP mod active (no result: GIRK2 activator)
CCOC(=O)NCc1nc2ccccc2n1Cc1ccccc1F	AMPAR-TARP mod active
Cc1cc(C)c2c(n1)nn1c(N3CCCCC3)cc(C)nc21	AMPAR-TARP mod active
Cn1c(=O)c2cc(C(=O)N3CCN(c4ccccc4)CC3)sc2n(C)c1=O	none (no result: GIRK2 activator)
CC1CCc2cc(F)ccc2N1C(=O)c1nc(-c2cnccn2)no1 (stereo not drawn)	none
COc1ccc(NC(=O)Cn2cc(-c3ccccc3)c(N3CCOCC3)n2)c(OC)c1	none
CCCN(CCC)S(=O)(=O)c1cc(C(C)C)c(C)cc1OC	none (no result: GIRK2 activator)
Nc1nc2ccc(S(=O)(=O)N3CCCCC3)cc2s1	AMPAR-TARP mod active
O=C(CSc1ncnc2[nH]ncc12)c1ccc(-c2ccccc2)cc1	none (no result: GIRK2 activator)
CC(C)CCN1C(=O)C(C)(C)COc2ccc(NC(=O)c3cc(=O)c4ccccc4o3)cc21	AMPAR-TARP mod active
COc1cccc(COc2coc(C(=O)Nc3nc4ccc(Cl)cc4s3)cc2=O)c1	none
Cc1ccc(C)c(-n2c(C)c(C)n3c4c(=O)n(CC(N)=O)c(=O)n(C)c4nc23)c1	none (no result: GIRK2 activator)
Cc1cn2c3c(=O)n(Cc4ccc(Cl)cc4Cl)c(=O)n(C)c3nc2n1CCOCCO	none
CCCN1C(=O)NC2(CCN(C(=O)C3CCCCC3)CC2)C1=O	none
O=C1CC(c2nc3ccccc3n2Cc2ccccc2)CN1Cc1ccccc1 (stereo not drawn)	AMPAR-TARP mod active (no result: GIRK2 activator)
COc1ccc(OC)c(S(=O)(=O)NCC2CCN(C)CC2)c1	none
CCCC(=O)Nc1ccc(S(=O)(=O)N2CCN(c3ccc4nncn4n3)CC2)cc1	AMPAR-TARP mod active
COc1cccc(CCNC(=O)CC2CCCCN2S(=O)(=O)c2ccccc2)c1 (stereo not drawn)	none (no result: GIRK2 activator)
Cc1ccccc1NC(=O)NCCNC(=O)c1ccc(NC(=O)C(C)(C)C)cc1	none
Cn1c(=O)c2c(SCCO)ccnc2n(C)c1=O	none (no result: GIRK2 activator)
COc1cccc2cc(C(=O)NCCn3nc(-c4cccnc4)ccc3=O)oc12	none (no result: AMPAR-TARP mod)
O=S(=O)(c1cccs1)N1CCN(c2ccc(-c3ccccc3)nn2)CC1	none
CCC(=O)c1ccc(OCC(O)CN2CCN(S(=O)(=O)N(C)C)CC2)cc1 (stereo not drawn)	none (no result: GIRK2 activator)
COc1cc(OC)c(NC(=O)NCCNc2nc(C)cc(N3CCCCC3)n2)cc1Cl	AMPAR-TARP mod active
COc1ccccc1CCNC(=O)CC1CCCCN1S(=O)(=O)c1ccc(C)cc1 (stereo not drawn)	AMPAR-TARP mod active (no result: GIRK2 activator)
COc1ccc2sc(N(CCN3CCOCC3)C(=O)c3cccc(F)c3)nc2c1	none
Fc1cccc(Nc2nc(N3CCCCC3)c3[nH]cnc3n2)c1	none
COc1ccc(CCC(=O)N2CCN(c3nccn3-c3cccc(Cl)c3)CC2)cc1	none
COc1ccccc1CNC(=O)C(=O)NCCC1CCCCN1S(=O)(=O)c1ccc(F)cc1 (stereo not drawn)	none (no result: GIRK2 activator)
COCCn1c(=O)c2c(nc3n(-c4ccccc4C)c(-c4ccccc4)cn23)n(C)c1=O	none (no result: GIRK2 activator)
COc1ccc(-c2nc(SC(CC(=O)NCCc3ccccc3)c3ccc(OC)cc3)n[nH]2)cc1 (stereo not drawn)	AMPAR-TARP mod active (no result: GIRK2 activator)
CN1C(=O)C2C(c3ccc([N+](=O)[O-])cc3)NN(C)C2C1=O (stereo not drawn)	AMPAR-TARP mod active (no result: GIRK2 activator)
CC(C)C(=O)Nc1ccc(S(=O)(=O)NCC(O)c2ccc(C(F)(F)F)cc2)cc1 (stereo not drawn)	none (no result: GIRK2 activator)
Cc1ccc(NC2SC(=O)N(C(C)C)C2=O)c(C)c1 (stereo not drawn)	none
CCN(C(=O)C1CCN(c2ccc(-c3ccccc3OC)nn2)CC1)C1CCCCC1	AMPAR-TARP mod active
CN(C)C(=O)Cc1ccc(NC(=O)Cc2ccc(Cl)cc2)cc1	none
O=C(NCC1CCN(C(=O)c2cc3ccccc3o2)CC1)c1cc(-c2ccccc2)on1	AMPAR-TARP mod active
CCCNC(=O)CSc1ccnc2c1c(=O)n(C)c(=O)n2C	none
CC(C)n1c(=O)c2nscc2n(CC(=O)Nc2ccc(Br)cc2)c1=O	AMPAR-TARP mod active
CCOc1ccc2c(c1)sc(=NC(=O)c1ccc(S(=O)(=O)C(C)C)cc1)n2CCOC	AMPAR-TARP mod active
Cc1cc(C(=O)N(Cc2ccsc2)Cc2ccccn2)no1	none (no result: AMPAR-TARP mod)
Cc1cc(F)ccc1S(=O)(=O)NCC1CCN(C2CCCC2)CC1	none
COc1ccc(S(=O)(=O)NCCOc2ccc(-c3ccc(C)cc3)nn2)cc1OC	none
